From PubChem BioAssay AID463219 (Sanford-Burnham Center for Chemical Genomics, 2010)
Some of the results follow. Unmarked numbers belong to inactive results. Calls of active or inactive are those of the source.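 How the source made its calls: active means cytotoxicity above 50% in each of four replicates; inactive means the rest.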

Assay: AML12 hepatocyte cytotoxicity, confirmation, cytotoxicity control for hepatic lipid droplet formation project, cell-based, single concentration (AID 463219);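 further: compound exposure lasted overnight at 37 °C before the ATP read; 0% = DMSO-treated cells and 100% = wells with no cells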
Settings: AML12 mouse hepatocyte viability, ATP luminescence; at 50 µM; active compounds read high; cells loaded with 100 µM oleic acid

| Structure (SMILES) | cytotoxicity |
| --- | --- |
| COc1cccc(/C=C(/CC(=O)Nc2ccc(N3CCOCC3)cc2)c2nc3ccccc3s2)c1 | 9.53% |
| O=C1Nc2ccc(Br)cc2/C1=N/N=C/C1=C(N2CCOCC2)C(=C\c2ccccc2)/CC1 | -0.325% |
| COc1ccc(Cl)cc1NC(=O)CN(C)C(=O)CCCc1c[nH]c2ccccc12 | 22.5% |
| CCOc1ccc(CCNC(=O)CCc2nnc3ccc(N4CCCC4)nn23)cc1OCC | 2.1% |
| COc1ccc(/C=C(\NC(=O)c2ccc(OCC(C)C)cc2)C(=O)OCc2ccco2)cc1 | 7.73% |
| Cc1cc(C(=O)NC2CCCc3c2cnn3-c2cccc(C)c2C)c(C)o1 (stereo not drawn) | 14.5% |
| CCCN(CCC)c1ccc(C(O)c2nnc(-c3ccccc3)o2)cc1 (stereo not drawn) | 6.65% |
| CCOc1ccc(CCNC(=O)Nc2ccccc2)cc1OCC | 12.3% |
| Cc1cc(NC(=O)CSc2nc(C(C)C)nc3sc4c(c23)CCC(C)C4)no1 (stereo not drawn) | 10.1% |
| CCCc1ccc(-c2csc(NC(=O)Cc3cccs3)n2)cc1 | 14% |
| Cc1ccc(N2C(=O)C(NC(=O)c3c(F)cccc3F)(C(F)(F)F)C3=C2CC(C)(C)CC3=O)cc1 (stereo not drawn) | 13.2% |
| Cn1c(=O)[nH]c(=O)c2c1nc(N1CCN(C(c3ccccc3)c3ccccc3)CC1)n2CCO | 77.5% (active) |
| COc1ccc(C(C(=O)NC(C)(C)C)N(Cc2ccc(F)cc2)C(=O)CCC(=O)Nc2cc(C)on2)cc1 (stereo not drawn) | 10.5% |
